# Measurements from the supplement of paper PMC7724964.
# T1: GNAZ 2-355 G-alpha (domain begin residue: 2, domain end residue: 355), P19086
# T1 chain: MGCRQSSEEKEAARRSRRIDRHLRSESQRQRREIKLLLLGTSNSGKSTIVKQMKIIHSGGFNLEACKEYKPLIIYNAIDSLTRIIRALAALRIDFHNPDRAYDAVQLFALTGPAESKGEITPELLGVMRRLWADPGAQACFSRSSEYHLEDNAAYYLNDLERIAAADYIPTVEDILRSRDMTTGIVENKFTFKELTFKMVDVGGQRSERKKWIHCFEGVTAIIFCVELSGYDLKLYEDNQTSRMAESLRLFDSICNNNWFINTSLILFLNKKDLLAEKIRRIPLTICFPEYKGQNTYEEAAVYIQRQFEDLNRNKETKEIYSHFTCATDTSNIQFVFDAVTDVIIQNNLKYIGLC
# T2: HNF4A 148-377 Hormone_recep (domain begin residue: 148, domain end residue: 377), P41235
# T2 chain: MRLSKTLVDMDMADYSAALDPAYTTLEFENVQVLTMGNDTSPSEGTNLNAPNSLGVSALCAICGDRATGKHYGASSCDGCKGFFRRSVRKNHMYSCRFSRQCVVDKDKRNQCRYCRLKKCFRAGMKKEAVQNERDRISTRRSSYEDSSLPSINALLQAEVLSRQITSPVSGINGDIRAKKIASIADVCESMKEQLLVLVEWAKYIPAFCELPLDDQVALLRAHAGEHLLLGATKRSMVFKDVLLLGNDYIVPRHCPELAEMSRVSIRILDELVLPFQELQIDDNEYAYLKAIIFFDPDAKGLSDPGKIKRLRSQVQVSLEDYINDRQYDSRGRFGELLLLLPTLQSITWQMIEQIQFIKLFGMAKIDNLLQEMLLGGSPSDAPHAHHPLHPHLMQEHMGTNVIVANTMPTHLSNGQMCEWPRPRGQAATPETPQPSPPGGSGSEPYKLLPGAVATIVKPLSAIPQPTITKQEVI
# T3: HOMER1 1-163 WH1 (domain begin residue: 1, domain end residue: 163), Q86YM7
# T3 chain: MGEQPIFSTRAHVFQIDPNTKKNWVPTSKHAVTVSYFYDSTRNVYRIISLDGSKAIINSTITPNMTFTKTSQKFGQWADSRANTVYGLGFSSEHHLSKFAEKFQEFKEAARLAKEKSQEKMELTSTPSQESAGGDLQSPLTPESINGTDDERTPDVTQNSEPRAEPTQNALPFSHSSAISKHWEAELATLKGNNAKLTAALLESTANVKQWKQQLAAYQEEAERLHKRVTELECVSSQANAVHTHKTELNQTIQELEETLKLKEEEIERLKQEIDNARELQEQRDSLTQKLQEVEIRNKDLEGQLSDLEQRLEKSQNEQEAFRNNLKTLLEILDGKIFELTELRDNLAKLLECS
# T4: HOMER2 1-111 WH1 (domain begin residue: 1, domain end residue: 111), Q9NSB8
# T4 chain: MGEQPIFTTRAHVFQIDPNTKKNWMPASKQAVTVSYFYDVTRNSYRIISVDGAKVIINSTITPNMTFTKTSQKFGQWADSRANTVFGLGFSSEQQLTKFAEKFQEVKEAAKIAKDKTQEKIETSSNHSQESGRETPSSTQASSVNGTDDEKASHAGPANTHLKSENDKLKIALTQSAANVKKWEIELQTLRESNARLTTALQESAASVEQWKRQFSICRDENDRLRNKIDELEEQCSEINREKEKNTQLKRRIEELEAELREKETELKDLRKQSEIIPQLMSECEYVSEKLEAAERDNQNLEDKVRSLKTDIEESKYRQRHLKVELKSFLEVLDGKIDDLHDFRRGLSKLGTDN
# T5: HOMER3 1-118 WH1 (domain begin residue: 1, domain end residue: 118), Q9NSC5
# T5 chain: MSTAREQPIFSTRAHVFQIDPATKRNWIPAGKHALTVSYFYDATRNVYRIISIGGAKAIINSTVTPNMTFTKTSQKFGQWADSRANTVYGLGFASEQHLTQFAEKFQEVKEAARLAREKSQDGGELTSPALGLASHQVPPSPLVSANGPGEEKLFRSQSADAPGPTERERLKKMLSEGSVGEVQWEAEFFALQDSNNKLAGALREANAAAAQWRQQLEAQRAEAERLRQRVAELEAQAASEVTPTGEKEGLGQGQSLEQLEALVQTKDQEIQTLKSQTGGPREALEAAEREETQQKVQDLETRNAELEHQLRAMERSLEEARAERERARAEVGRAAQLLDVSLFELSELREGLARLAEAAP
# B1: unnamed (peptide)
# chain: EWSWSDSMHQFMNENT
# B2: unnamed (peptide)
# chain: GNHIWYWDQDEKLLEL
# B3: unnamed (peptide)
# chain: SPPQDVPPLWEYYHIW
# B4: unnamed (peptide)
# chain: PNHWFVIPIGEWYQKI
# B5: unnamed (peptide)
# chain: DWQGDHVHFWDLITME
# B6: unnamed (peptide)
# chain: NWWHSDLQPPQEWQDE
# B7: unnamed (peptide)
# chain: MEVMPPQGFQDAFLST
# B8: unnamed (peptide)
# chain: WEEWTNWASPPHEYRF
# B9: unnamed (peptide)
# chain: SDWLSTVWEHPMDWGA
# B10: unnamed (peptide)
# chain: SHITLIHEPPYGWTTN
# B11: unnamed (peptide)
# chain: HWVIPWETVPAPHEFH
# B12: unnamed (peptide)
# chain: YRYIAEVPEQFVDMHR
# B13: unnamed (peptide)
# chain: WGSLDWEVALKPPVEF
# B14: unnamed (peptide)
# chain: TQAFQHDHFWESLVMF
# B15: unnamed (peptide)
# chain: RQYKWWEWLVVQQPKA
# B16: unnamed (peptide)
# chain: YHYIAEVPEQFVDMHR
# B17: unnamed (peptide)
# chain: YNELEPEVAAWWWQYV
# B18: unnamed (peptide)
# chain: DAEMQDFIMAWWPELV
# B19: unnamed (peptide)
# chain: SLDQSDIRHIFYWMEW
# B20: unnamed (peptide)
# chain: PDVLQQLWEAMRSENW
# B21: unnamed (peptide)
# chain: QHMHFVMLDEIMYGMW
# B22: unnamed (peptide)
# chain: QVAMSEQSLNYFLTLL
# B23: unnamed (peptide)
# chain: YQMTDWTTWEHFMHMT
# B24: unnamed (peptide)
# chain: FYIYDTWVEWPPVVTV
# B25: unnamed (peptide)
# chain: VPWGDAQFSWPVEWMI
# B26: unnamed (peptide)
# chain: ALEMTMEQWTYFLQEW
# B27: unnamed (peptide)
# chain: TVSVTNIDMDMLSFLL
# B28: unnamed (peptide)
# chain: VMTLTELQDWLNAAYV
# B29: unnamed (peptide)
# chain: YMMDQHAWELLMTMMA
# How the values were obtained:
# Assay in all cases: phage ELISA signal ratio (GST-PRM binding over GST background); higher = stronger binding of peptide-phage to the PRM
# [1] = target: T1, GNAZ 2-355 G-alpha (domain begin …
# Outline: (§1)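 Five rounds of selection were carried out against human peptide recognition domains fused to the C-terminus of glutathione S-transferase (GST) and expressed in 96-well plates. The M13 phage library presented randomized hexadecapeptides, cysteine-free and glycine-flanked, on the gene-8 major coat protein. For each value, the phage ELISA signal on the GST-domain fusion was divided by the signal on GST alone.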
# [2] = target: HGS 1-154 VHS (domain begin residue: 1, domain end residue: 154), O14964
# Outline: as §1
# [3] = target: T2, HNF4A 148-377 Hormone_recep (domain …
# Outline: as §1
# [4] = target: T3, HOMER1 1-163 WH1 (domain begin residue: …
# Outline: as §1
# [5] = target: T4, HOMER2 1-111 WH1 (domain begin residue: …
# Outline: as §1
# [6] = target: T5, HOMER3 1-118 WH1 (domain begin residue: …
# Outline: as §1
# [7] = target: HSPA8 394-614 HSP70 (domain begin residue: 394, domain end residue: 614), P11142
# Outline: as §1
# [8] = target: HSPA9 438-651 HSP70 (domain begin residue: 438, domain end residue: 651), P38646
# Outline: as §1
# Sequence of HSPA8 394-614 HSP70 (domain begin residue: 394, domain end residue: 614), P11142 (P11142 whole entry, looked up, tested part not stated): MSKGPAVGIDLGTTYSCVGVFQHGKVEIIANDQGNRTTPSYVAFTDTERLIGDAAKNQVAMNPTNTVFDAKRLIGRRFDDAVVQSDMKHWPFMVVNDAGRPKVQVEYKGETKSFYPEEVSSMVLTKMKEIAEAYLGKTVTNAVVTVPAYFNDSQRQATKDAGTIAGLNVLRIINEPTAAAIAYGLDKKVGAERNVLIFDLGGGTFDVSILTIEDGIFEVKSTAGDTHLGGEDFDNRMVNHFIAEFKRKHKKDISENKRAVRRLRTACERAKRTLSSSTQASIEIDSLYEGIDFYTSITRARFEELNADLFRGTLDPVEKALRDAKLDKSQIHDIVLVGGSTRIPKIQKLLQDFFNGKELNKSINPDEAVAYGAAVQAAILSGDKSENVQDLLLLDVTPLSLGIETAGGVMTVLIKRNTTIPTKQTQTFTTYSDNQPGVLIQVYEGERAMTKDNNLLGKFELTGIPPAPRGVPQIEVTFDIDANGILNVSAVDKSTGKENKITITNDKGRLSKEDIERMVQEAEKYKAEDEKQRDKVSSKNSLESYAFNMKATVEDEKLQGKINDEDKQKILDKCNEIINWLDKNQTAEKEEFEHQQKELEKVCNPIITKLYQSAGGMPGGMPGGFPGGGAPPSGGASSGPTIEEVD
# Sequence of HSPA9 438-651 HSP70 (domain begin residue: 438, domain end residue: 651), P38646 (P38646 whole entry): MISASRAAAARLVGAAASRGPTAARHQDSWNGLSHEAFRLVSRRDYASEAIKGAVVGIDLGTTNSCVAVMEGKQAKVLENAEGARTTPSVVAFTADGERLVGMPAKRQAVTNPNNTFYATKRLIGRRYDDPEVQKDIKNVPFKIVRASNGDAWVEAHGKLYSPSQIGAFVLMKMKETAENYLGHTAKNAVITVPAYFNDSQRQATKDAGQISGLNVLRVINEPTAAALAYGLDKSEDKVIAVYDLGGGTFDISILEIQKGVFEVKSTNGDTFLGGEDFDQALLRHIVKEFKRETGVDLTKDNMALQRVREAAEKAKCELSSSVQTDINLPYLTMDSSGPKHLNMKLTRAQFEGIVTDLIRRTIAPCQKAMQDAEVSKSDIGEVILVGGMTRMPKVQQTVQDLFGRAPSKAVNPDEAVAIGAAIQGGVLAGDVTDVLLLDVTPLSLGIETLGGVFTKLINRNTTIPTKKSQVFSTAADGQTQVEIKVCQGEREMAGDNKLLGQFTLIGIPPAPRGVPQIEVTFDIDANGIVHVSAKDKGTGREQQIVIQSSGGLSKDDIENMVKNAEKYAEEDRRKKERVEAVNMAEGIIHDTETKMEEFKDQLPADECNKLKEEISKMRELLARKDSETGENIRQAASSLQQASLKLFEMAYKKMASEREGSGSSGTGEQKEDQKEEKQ
# Sequence of HGS 1-154 VHS (domain begin residue: 1, domain end residue: 154), O14964 (O14964 whole entry): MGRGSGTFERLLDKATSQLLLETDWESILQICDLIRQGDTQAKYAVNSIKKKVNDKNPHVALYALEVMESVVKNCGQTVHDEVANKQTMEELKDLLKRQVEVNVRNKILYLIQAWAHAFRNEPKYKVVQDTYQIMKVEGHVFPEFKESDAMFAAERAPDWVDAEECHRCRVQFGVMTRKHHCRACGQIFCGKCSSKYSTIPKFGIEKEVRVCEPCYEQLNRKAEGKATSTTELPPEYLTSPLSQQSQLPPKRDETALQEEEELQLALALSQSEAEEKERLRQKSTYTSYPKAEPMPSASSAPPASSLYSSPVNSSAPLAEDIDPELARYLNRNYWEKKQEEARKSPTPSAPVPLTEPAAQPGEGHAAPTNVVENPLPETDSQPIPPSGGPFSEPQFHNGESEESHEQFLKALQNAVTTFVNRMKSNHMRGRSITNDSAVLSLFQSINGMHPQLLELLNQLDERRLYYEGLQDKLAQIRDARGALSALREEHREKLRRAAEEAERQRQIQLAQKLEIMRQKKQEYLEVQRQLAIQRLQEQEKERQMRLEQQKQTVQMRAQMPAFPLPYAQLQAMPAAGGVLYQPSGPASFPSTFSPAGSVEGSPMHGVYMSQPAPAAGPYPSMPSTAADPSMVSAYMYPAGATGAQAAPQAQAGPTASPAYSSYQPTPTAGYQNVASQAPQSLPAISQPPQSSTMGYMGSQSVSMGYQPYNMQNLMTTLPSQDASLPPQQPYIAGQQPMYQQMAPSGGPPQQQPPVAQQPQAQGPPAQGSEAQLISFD
binder,measurement,setting,value
B1,phage ELISA signal ratio,[1],27.6
B2,phage ELISA signal ratio,[1],30.4
B3,phage ELISA signal ratio,[1],32.1
B4,phage ELISA signal ratio,[2],15.9
B5,phage ELISA signal ratio,[3],10.8
B6,phage ELISA signal ratio,[4],4.77
B7,phage ELISA signal ratio,[4],4.78
B8,phage ELISA signal ratio,[5],10.2
B9,phage ELISA signal ratio,[5],13.5
B10,phage ELISA signal ratio,[5],14.3
B11,phage ELISA signal ratio,[5],15.2
B12,phage ELISA signal ratio,[5],15.5
B13,phage ELISA signal ratio,[5],17.9
B14,phage ELISA signal ratio,[6],4.73
B15,phage ELISA signal ratio,[6],5.84
B16,phage ELISA signal ratio,[6],10.5
B17,phage ELISA signal ratio,[7],8.35
B18,phage ELISA signal ratio,[7],8.68
B19,phage ELISA signal ratio,[7],10.4
B20,phage ELISA signal ratio,[7],20.4
B21,phage ELISA signal ratio,[7],23.6
B22,phage ELISA signal ratio,[8],3.89
B23,phage ELISA signal ratio,[8],6.13
B24,phage ELISA signal ratio,[8],6.36
B25,phage ELISA signal ratio,[8],8.49
B26,phage ELISA signal ratio,[8],10.8
B27,phage ELISA signal ratio,[8],15
B28,phage ELISA signal ratio,[8],15
B29,phage ELISA signal ratio,[8],16.4
